DT40 TDP1 CPT – qHTS for Inhibitors of human tyrosyl-DNA phosphodiesterase 1 (TDP1): qHTS in cells in presence of CPT | chicken DT40 Tdp1-/-;hTDP1 cells + 20 nM CPT, ATP luminescence, 48 h | AID 686979, 2013 | 420,000 compounds, 12% hits | Potency, µM (doses to about 46.2 µM), for inactives: at the highest dose activity change, negative = growth inhibition, actives largely listed as inhibitors; note: potency is the fitted concentration of half-maximal effect; nearly all actives have a fitted effect of over 55% in size
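Cell growth measured by CellTiter-Glo luminescence after a minimum 48 h, 37 C compound exposure with 20 nM CPT in Tdp1-knockout DT40 cells stably expressing hTDP1, seeded 400/well; qHTS titration format.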
Gal4-VP16 FLuc – VP16 counterscreen qHTS for inhibitors of ROR gamma transcriptional activity; Drosophila S2 Gal4-VP16 UAS-luciferase, luminescence, 20 h; Potency, µM (doses to about 53.6 µM), inactives show at the top dose activity, negative = inhibition, usual class: inhibitors; 310,000 compounds, 3.5% hits;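 note: Gal4-VP16 expression switched on by copper sulfate through the metallothionein promoter; potency is the fitted concentration of half-maximal effect; nearly all actives have a fitted effect of over 50% in size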
DT40 TDP1 no CPT – qHTS for Inhibitors of human tyrosyl-DNA phosphodiesterase 1 (TDP1): qHTS in cells in absence of CPT; 420,000 compounds, 15% hits; AID 686978, 2013; Potency, µM (titrated, usually from 46.2 µM), without a hit: at the highest dose activity change, negative = growth inhibition, usual class: inhibitors; DT40 Tdp1-/- hTDP1 cells, no CPT, ATP luminescence, 48 h; note: potency is the fitted concentration of half-maximal effect; nearly all actives have a fitted effect of over 55% in size
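Seeded 400 DT40-hTDP1 cells/well (vehicle DMSO, no 20 nM CPT); pinned compounds; ≥48 hr at 37 °C; CellTiter-Glo luminescence as viability measure.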
ELG1 repair inh – qHTS screen for small molecules that inhibit ELG1-dependent DNA repair in human embryonic kidney (HEK293T) cells expressing luciferase-tagged ELG1; HEK293T ELG1-luciferase reporter, luminescence, 16 h; DNA damage induced by 5-fluorouridine; 330,000 compounds, 2.3% hits; Potency, µM (titrated, usually from 46.1 µM), for the others: at the highest dose activity change, negative = inhibition, most hits filed as inhibitors; note: potency is the fitted concentration of half-maximal effect; nearly all actives have a fitted effect of over 55% in size
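Luminescence from the luciferase reporter, measured 30 min after ONE-Glo reagent at room temperature, was the read-out. Beforehand, 2,000 cells per well were exposed for 16 hr at 37 °C to 5-fluorouridine together with compound or vehicle.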
IL-1B inflam inh – qHTS for Inhibitors of Inflammasome Signaling: IL-1-beta AlphaLISA Primary Screen; activity change, % at 57.5 µM; 360,000 compounds, 4.7% hits; THP-1 LPS/ATP IL-1B secretion, AlphaLISA, 16 h; active compounds read low; AID 743279, 2014; in the data active = activity change below about -50%; inconclusive = mostly about -30% to -49%
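THP-1 cells pretreated 1 hr with compounds (up to 57.5 uM final), then stimulated with LPS (250 ng/mL final) plus ATP (1.25 mM final); secreted IL-1B measured by AlphaLISA after 16 hr, decreased signal indicating inhibition.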
RORg inh – qHTS for inhibitors of ROR gamma transcriptional activity. Nuclear receptor ROR-gamma (Mus musculus), P51450. Drosophila S2 Gal4-RORgamma UAS-luciferase reporter, 20 h. Potency, µM (top dose mostly 53.6 µM), without a hit: at the top dose activity change, negative = inhibition, usual class: inhibitors. 310,000 compounds, 5.4% hits. AID 2551, 2010; note: potency is the fitted concentration of half-maximal effect; nearly all actives have a fitted effect of over 60% in size
Target sequence (P51450 whole entry, looked up, the tested form may be a part): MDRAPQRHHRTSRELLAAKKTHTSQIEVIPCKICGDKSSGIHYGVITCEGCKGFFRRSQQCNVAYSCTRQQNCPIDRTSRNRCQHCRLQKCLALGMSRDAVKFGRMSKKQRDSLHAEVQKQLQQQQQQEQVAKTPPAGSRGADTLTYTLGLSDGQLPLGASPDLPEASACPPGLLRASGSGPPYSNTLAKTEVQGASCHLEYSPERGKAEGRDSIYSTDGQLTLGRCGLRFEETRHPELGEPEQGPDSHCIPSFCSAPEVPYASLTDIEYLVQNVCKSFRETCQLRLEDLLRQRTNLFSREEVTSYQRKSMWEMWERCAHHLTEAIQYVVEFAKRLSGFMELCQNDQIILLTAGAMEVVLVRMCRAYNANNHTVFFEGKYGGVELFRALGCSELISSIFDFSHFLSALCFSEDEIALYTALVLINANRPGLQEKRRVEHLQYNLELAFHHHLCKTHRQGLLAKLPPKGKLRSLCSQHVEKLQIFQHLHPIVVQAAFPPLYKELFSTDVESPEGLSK
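Stably transfected Drosophila Schneider cells are the test system, with ROR gamma fused to Gal4 and luciferase under UAS control; luminescence is read after 20 hr of 700 uM copper sulfate induction at ambient temperature.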
An asterisk follows results filed as active; i = inactive; ? = inconclusive; / = no result shown; [ ] = remark or other dose. Compounds with a hit are over-represented: about 21% of the library has one in this group of screens. Unless noted, calls come from the whole dose curve; as a rule, active = well fitted curve in the direction sought with a large enough effect; inconclusive = small, poorly fitted or top-dose-only effect, or another doubt; inactive = no such curve, though single readings can be large; an effect the other way counts as inactive or inconclusive. % is set by controls: 0 for no effect and ±100 for the full control effect.

SMILES	DT40 TDP1 CPT	Gal4-VP16 FLuc	DT40 TDP1 no CPT	ELG1 repair inh	IL-1B inflam inh	RORg inh
Cc1ccc(CN2CCC(CNC(=O)Nc3ccccc3F)CC2)cc1	1%	-3%	?	-8%	-53*	-11%
CN(C)CCCN1c2ccccc2CCc2ccc(Cl)cc21	15µM*	-4%	10µM*	-26%	?	?
COC(=O)[C@]12CCCCC=C1N(Cc1ccco1)C(=O)[C@H](CC(=O)NCC13CC4CC(CC(C4)C1)C3)C2	?	/	?	/	-16	/
CCCN1CCN(CCCNC(=O)c2cc3c(s2)-c2c(C)cccc2OC3)CC1	23µM*	6%	26µM*	6%	-14	9%
Cc1c(-c2nc(-c3ccncc3)no2)cccc1[N+](=O)[O-]	-17%	-20%	?	?	8	23%
COc1ccc2nc(SCC(=O)N3CCCCCC3)c(C#N)cc2c1	?	-15%	16µM*	0%	?	19%
O=C(COc1ccccc1Cl)N1CCc2ccccc21	11%	?	3%	?	-2	-2%
COc1cc(F)ccc1-c1cc(C(=O)Nc2ccc(C)c(NS(C)(=O)=O)c2)[nH]n1	?	/	-22%	/	-4	/
CCOc1ccccc1NC(=O)C(c1ccccc1)N1CCN(CC(=O)N2CCOCC2)CC1 (stereo unspecified)	23µM*	/	-16%	2%	14	/
CCCNC(=O)C(Cc1ccccc1)NC(=O)c1ccccc1 (stereo unspecified)	-11%	/	-19%	23%	43	/
N#C/C(=C\C=C\c1ccccc1)C(=O)Nc1ccccc1	-6%	4%	-4%	5%	37	-23%
COc1ccc(N2CCN(C(=O)c3cccc(NC(=O)c4nsc5ccccc45)c3)CC2)cc1	15µM*	/	12µM*	/	/	/
Cc1nn(C)c(C)c1CN(C)C(=O)c1cc2n(n1)C(C(F)(F)F)CC(c1cccs1)N2 (stereo unspecified)	26µM*	-13%	16µM*	-25%	-6	?
Cn1cc(S(=O)(=O)c2ccccc2)c(=O)c2cc(F)c(N3CCCC3)cc21	-17%	/	-21%	/	/	/
Cc1ccc2c(c1)C(=C(C#N)C#N)C(=O)N2CCN1CCCCC1	23µM*	-8%	18µM*	?	-10	3%
CCc1cccc(C)c1Nc1c(-c2ccsc2)nc2ncccn12	5.8µM*	/	7.3µM*	/	/	/
CC(C)C[C@@H](CN1CCC[C@@H]1CN1C(=O)C(=O)NC[C@@H]1Cc1ccccc1)N1C[C@H](Cc2ccccc2)N(CC2CCCCC2)C(=O)C1=O	?	/	16µM*	/	?	/
COc1ccc(C)cc1N(C(=O)c1ccccc1)c1nc2ccccc2s1	-28%	4%	?	-9%	-3	-27%
COc1cccc(-c2nc(CS(=O)(=O)CC(=O)Nc3ccc(C)c(Cl)c3)c(C)o2)c1	-4%	/	-15%	/	/	/
Cc1cccc(C)c1-n1nnnc1C1(C)CCC(=O)N1c1ccc(N2CCOCC2)cc1 (stereo unspecified)	?	/	?	/	1	/
COc1ccc(S(=O)(=O)N2CCN(c3ccccn3)CC2)cc1OC	-21%	1%	-28%	/	41	11%
Cc1ccc(-n2ncc3c(=O)n(-c4cccc(C)c4)c(=O)[nH]c32)cc1	-10%	/	-7%	/	15	/
COc1ccc(NC(=O)CSc2nc3ccccc3nc2N2CCCCC2)cc1	?	-2%	?	?	21	-28%
COc1cc(C2CC(=O)Oc3c2c(=O)n(C)c2ccccc32)cc(OC)c1OC (stereo unspecified)	?	-10%	-25%	-4%	-5	-5%
Cc1cc(C)n(-c2cccc(C(=O)NCC3Cc4cccc(-c5cccnc5)c4O3)c2)n1 (stereo unspecified)	?	/	15µM*	/	/	/
SMILES	DT40 TDP1 CPT	Gal4-VP16 FLuc	DT40 TDP1 no CPT	ELG1 repair inh	IL-1B inflam inh	RORg inh
CC(C)CC1NC(=O)c2cc3ccccc3cc2-n2c1nc1cc(Cl)ccc1c2=O (stereo unspecified)	?	/	18µM*	/	73	/
O=C(c1ccc2c3c(cccc13)C(=O)N(O)C2=O)N1CCCCC1	8.2µM*	5%	7.3µM*	?	-11	?
O=C(CSc1nc2ccccc2c(=O)n1-c1ccc(F)c(Cl)c1)Nc1cccc(S(=O)(=O)N2CCOCC2)c1	16µM*	-17%	?	-18%	9	40%
Cc1cc(C(=O)N/N=C/c2ccco2)c2ccccc2n1	?	-11%	?	-27%	14	-3%
O=C(c1ccc(Cn2cc(Br)cn2)cc1)N1CCN(c2ccccc2)CC1	15µM*	6%	16µM*	?	-11	19%
CCCc1cc(C(=O)Nc2c(C)nn(Cc3ccc(Cl)c(Cl)c3)c2C)no1	13µM*	/	26µM*	/	/	/
O=C(CN1CCN(S(=O)(=O)c2ccc(F)c(F)c2)CC1)Nc1ccccc1C(=O)NC1CC1	10%	/	?	-9%	0	/
O=C(Nc1ccc(F)cc1)c1cccnc1	9.2µM*	22%	?	1%	0	26%
COc1ccc(CC(=O)NCC(C)(C)N2CCOCC2)cc1	11%	0%	17%	15%	-6	6%
CCCNc1ccc(-c2nc(-c3ccncc3)no2)cc1[N+](=O)[O-]	-17%	/	-5%	/	/	/
CCCCNC(=O)C1(C)CCN1C(=O)c1sccc1C (stereo unspecified)	-21%	/	2%	/	0	/
CCN(CC)S(=O)(=O)c1ccc(N/N=C/c2cc(OC)c(OC)cc2OC)nc1	-5%	-7%	?	3%	26	4%
COc1cc(NC(=O)c2cc3c(C)nc4ccccc4c3o2)cc(OC)c1OC	8.2µM*	-2%	12µM*	7.3µM*	-21	-9%
COCCNC(=O)CN1C(=O)COc2ccc(S(=O)(=O)N3CC(C)CC(C)C3)cc21 (stereo unspecified)	6%	-3%	-2%	24%	-16	-18%
Cc1cc(C)cc(NC(=O)c2cc(C)nn2C)c1	10%	1%	-24%	17%	-9	16%

High-throughput results deposited in PubChem by National Center for Advancing Translational Sciences (NCATS).
